Assay outcomes deposited in PubChem by Broad Institute.
Tg IFNy HTS = inhibitors of Toxoplasma gondii growth with IFN-gamma; Toxoplasma gondii growth in IFN-gamma-treated host cells; hits give low values; activity change, negative = inhibition, % (test concentration not listed); hit rate 3.8% among 69,000; in the data active means activity change below about -70%, passing the limit was not always enough;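 further: host cells are HeLa cells infected with Toxoplasma gondii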
Each line names hits and unclear results; the compound was inactive in the other large screens; ! = not confirmed by another sample. The full list was thinned out, with hits kept by preference.

O=c1[nH]c(=O)n([C@H]2C[C@H](O)[C@@H](CO)O2)cc1Br	none
COc1ccccc1NC(=O)N1C[C@H](O)COC[C@H]2O[C@H](CC(=O)N3CCC(Cc4ccccc4)CC3)CC[C@@H]21	none
Cc1cnc(N2C[C@@H]3N(c4ncccn4)CCC[C@@]3(C(=O)NCC3CC3)C2)nc1	none
COc1ccc(N2COc3ccc(OC)cc3C2)cc1	none
Cc1cccc(CN(Cc2ccccc2)C(=O)c2c(C)nc3c(C)cccn23)n1	none
Cn1cc(CN2CCc3ncnc(-c4cccc(F)c4)c3CC2)cn1	none
Cc1nnc(N2C[C@@H](Oc3ncccc3F)[C@@H]3OCCC[C@@H]32)s1	none
Cc1ccc2[nH]c(CN3CCN(c4ncc(C)c(N)n4)CC3)c(C)c2c1	none
CN(C)c1nc2c(c(N(C)C)n1)CCN(C(=O)CNS(C)(=O)=O)C2	none
Fc1ccccc1CN(CCCn1ccnc1)Cc1ccc(-n2cccn2)cc1	none
O=C(NCCc1csc2c1CCCC2)c1cn(CC2CCCNC2)nn1 (stereo unspecified)	Tg IFNy HTS -78.4
COc1ccc(Cl)cc1-c1cncc(C(=O)N2CCCCC2)n1	none
COc1ccc(NC(=O)c2nnn(Cc3nc(-c4ccccc4)oc3C)c2C)cc1	Tg IFNy HTS -94.2
COc1ccc(NC(=O)N(C)C[C@@H]2OCc3cnnn3CCCC(=O)N([C@H](C)CO)C[C@@H]2C)c(OC)c1	none
Cc1ccc(CC(=O)Nc2ccc(-c3nc(Cn4cccn4)c(C)o3)cc2)cc1	none
CCCCNC(=O)N1CCC2(CC1)COCCN(c1ncccn1)C2	none
O=C1c2ccc(-c3nc4ccccc4c(=O)o3)cc2C(=O)N1c1nccs1	none
CN(C)Cc1ccc(C2CCCCN2C(=O)c2cn(-c3ccccc3)nn2)cc1 (stereo unspecified)	none
C[C@@H]1CN([C@H](C)CO)C(=O)c2cc(NS(=O)(=O)c3cn(C)cn3)ccc2O[C@H]1CN(C)C(=O)Nc1cccc2ccccc12	none
CNC(=O)CC1CC2(CCN(CC(=O)O)CC2)c2ccccc21 (stereo unspecified)	none
O=C(NCC1CCCO1)c1csc(-c2ccc(N3CCCC3)nc2)n1 (stereo unspecified)	Tg IFNy HTS -113.0
COc1cc(S(=O)(=O)n2cccn2)c(OC)cc1C	none
O=C(CN1CCCC1Cn1cccn1)Nc1nc2c(s1)CCCC2 (stereo unspecified)	Tg IFNy HTS -77.7
CC1CCN(C(=O)CCNC(=O)[C@@H]2C[C@@H]3C=C[C@H]2C3)CC1	none
Cc1ccc(N2CCCc3sc(C(=O)N(C)C)nc32)nn1	none
CCc1nc(-c2cccc(C)c2)c(-c2ccnc(NC(=O)c3ccccc3)c2)s1	Tg IFNy HTS -81
C[C@@H]1CN([C@H](C)CO)C(=O)c2ccccc2-c2ccccc2CO[C@H]1CN(C)C(=O)Nc1cccc(C(F)(F)F)c1	none
CCc1csc(-c2ccc(N3CCN(C(=O)C4CCN(C(C)=O)CC4)CC3)nc2)n1	none
C[C@@H]1CN([C@@H](C)CO)C(=O)c2cccc(NS(C)(=O)=O)c2O[C@@H]1CN(C)Cc1ccc(-c2ccccc2)cc1	none
C1=C(Cc2nc(C3CC3)n[nH]2)CCCC1	none
Cc1oc(C2CCN(C(=O)Cc3c(F)cccc3Cl)CC2)nc1C(=O)N1CCCC1	Tg IFNy HTS -73
CC(C)C[C@H](NC(=O)CNC(=O)c1cc(Cl)ccc1Cl)B(O)O	Tg IFNy HTS -79.3
O=c1c2c3ccccc3[nH]c2c2cccc3c2n1CC3	Tg IFNy HTS -89
Cc1occc1C(=O)N1CCOCC2(CCN(c3ncccn3)C2)C1 (stereo unspecified)	none
Cc1noc(-c2cc(=O)n(CC(=O)NCc3ccc4c(c3)OCO4)c3ccccc23)n1	none
O=C(COC(=O)c1cc2ccccc2oc1=O)c1ccc(Cl)cc1Cl	none
COC(Cn1ccnc1-c1cccc2nonc12)c1cccs1 (stereo unspecified)	none
O=C(NCCc1csc(-c2ccccc2)n1)[C@H]1CSCN1S(=O)(=O)c1cccs1	none
O=C1CN(CC(=O)NCc2ccc(S(=O)(=O)N3CCCC3)cc2)CCN1	none
CN1C(=O)c2cc(NC(=O)c3cccc(F)c3)ccc2OC[C@@H]2O[C@H](CC(=O)NCC3CCCCC3)CC[C@@H]21	none
OCCNc1cc(N2CCN(Cc3cccc4nsnc34)CC2)ncn1	none
Cc1[nH]c(=O)[nH]c(=O)c1CC(=O)N1CCO[C@@H]2CCCC[C@H]21	none
O=C(Nc1ccc(F)cc1)Nc1nc(SCc2ccc(F)cc2)ns1	Tg IFNy HTS -110
CCC1c2ccsc2CCN1Cc1cn[nH]c1-c1cccs1 (stereo unspecified)	none
Cc1cccc(CN2CCOCC3(CCN(c4ccccn4)C3)C2)n1 (stereo unspecified)	none
COC(=O)c1c(NCc2ccccc2Br)c2cc(F)ccc2[nH]c1=O	none
N#Cc1ccc(-c2ccc([C@@H]3[C@@H]4CN(S(=O)(=O)Cc5ccccc5)C[C@H]3N4)cc2)cc1	Tg IFNy HTS -70.6
CC(C)(C)c1csc(-c2sccc2CS(=O)(=O)c2ccc(Cl)cc2)n1	none
O=C(Nc1nnc(/C=C/c2ccccc2)s1)c1ccc(Cl)c(Cl)c1	none
CCOC(=O)c1sc2sc(-c3ccn[nH]3)c(C)c2c1C	Tg IFNy HTS -109.6
CC1(C)CC(=O)c2c(C(F)(F)F)nn(-c3ccc(C(N)=O)c(NC4CCC(O)CC4)c3)c2C1 (stereo unspecified)	Tg IFNy HTS -77.5
CC(C)c1nc2ccc(Br)cn2c1NC1CCCCC1	none
CCN1c2cc(Cl)ccc2C(=O)NC12CCN(C(=O)Nc1ccccc1C)CC2	none
O=C(c1ccc(N2CC=CCC2)nc1)N1CCC(N2CCOCC2)CC1	none
O=S(=O)(c1ccc(F)cc1F)N1CCC2(CC1)Nc1ccc(Cl)cc1-n1cccc12	none
Cc1ccc(C(=O)Nc2ccc(NC(=O)C(C)n3ccnc3C)cc2)o1 (stereo unspecified)	none
Cc1nc(-c2nc(C(=O)C(C)C)c3ccccn23)cn1Cc1ccc(F)cc1F	none
O=C(Nc1ccccc1)Nc1nc(=O)c2ccccc2s1	none
CC(C)N(C(=O)NC(=O)c1csnn1)C(C)C	none
Cc1cc(C(=O)N2C[C@H]3C[C@@H]4[C@@](C2)(CN(CC(C)C)S4(=O)=O)O3)no1	none
CCc1nc(C)c(C(=O)N2Cc3cnn(Cc4ccc(F)cc4)c3C2)o1	none
FC(F)(F)c1cccc(NC(=S)Nc2cccc(C(F)(F)F)c2)c1	none
CSc1ccc(C2c3[nH]c4ccccc4c3CCN2C(=O)c2cccc(C)c2)cc1 (stereo unspecified)	Tg IFNy HTS -114.6
O=C(NCc1ccccc1Cl)c1c(O)c2cccnc2n(-c2ccc(F)cc2)c1=O	none
c1ccc(C[C@H]2COC(C3=N[C@H](Cc4ccccc4)CO3)=N2)cc1	none
Cc1ccc(S(=O)(=O)NC(=O)c2ccccc2)cc1	none
CCOc1ccccc1-c1nc(Cc2noc(-c3ccccc3)n2)c(C)o1	Tg IFNy HTS -100.7
COc1ccc(CC(=O)N2CCc3c([nH]c4ccccc34)C2c2ccc(SC)cc2)cc1 (stereo unspecified)	none
CNC(=O)c1ccc(CNC(=O)Cc2c(C)[nH]c3c(C)ccc(C)c23)o1	none
Nc1nc(Nc2ccccc2)nc2c1ncn2C1OC(CO)C(O)C1O (stereo unspecified)	none
c1ccc2c(c1)OCCOCCOCCOCCOCCOc1ccccc1-2	none
Cc1oc(-c2ccc(NC(=O)c3ccc(F)cc3F)cc2)nc1Cn1cccn1	none
COc1nc2ccccc2cc1-c1cccc(OC(C)C(N)=O)c1 (stereo unspecified)	none
CCOCC12CCCOC1CCN(C(=O)C1=CCCC1)C2 (stereo unspecified)	none
Cc1ccc(F)cc1NC(=O)c1nnn(Cc2nc(-c3ccc(OC(C)C)cc3)oc2C)c1C	none
Clc1ccccc1CSc1nc(NC2CCCCC2)c2ccccc2n1	none
CC(C)C1CN(C(=O)c2cn[nH]c2-n2cnnn2)CCCN1CC1CC1 (stereo unspecified)	none
O=C(C1CCN(Cc2cc3ccccc3n2Cc2cccc(Cl)c2)CC1)N1CCCC1	none
CC(=O)Nc1cccc(NC(=O)C(=O)NCCc2csc(-c3ccc(Cl)cc3)n2)c1	none
